Assay results: PubChem BioAssay
“And” between values parts separate entries of the source, which are not always exact repeats. Identical values can stand only once. Inconclusive results are not listed. The source made the active and inactive calls.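 How the source made its calls, unless noted: active means normalized viability below 100% at a tested concentration; inactive means the rest.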

Key:
[1] = stimulators of nuclear beta-catenin in C2C12, primary screen, imaging, WNT3A-conditioned medium, mouse C2C12, NPC library (AID 1117326; in the data active means nuclear beta-catenin stimulation mostly above about 4.2%, no sharp cut-off; inactive means mostly below about 10%); details: stronger effect = higher value
[2] = stimulators of insulin release from INS-1E, primary screen, cell-based, 5 mM glucose, NPC library (AID 1117329;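 active means compound raises insulin release from rat beta cells at 5 mM glucose, no numeric limit stated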); details: rat INS-1E insulin secretion, at 10 µM, stronger effect = higher value
[3] = growth inhibition of GSK3B-pretreated HCT116 cells – cell-based, CellTiter-Glo, 0.2 to 20 µM (AID 1117336;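 active means compounds lowering colon cancer cell viability after pretreatment blocking the GSK3B kinase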); details: HCT116 viability after GSK3B inhibitor, at 20 µM, stronger effect = higher value
[4] = inhibition of endothelial tube formation, primary screen, imaging, VEGF stimulated, CD31 staining, tube area, NPC library (AID 1117340;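 active means compound that reduces growth-factor-driven endothelial tube area in a mixed cell culture, no cutoff stated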); details: VEGF-stimulated ADSC/ECFC co-culture, at 10 µM, stronger effect = higher value
[5] = glucagon-like peptide 1 release enhancers, primary assay, NCI-H716 cell line, NPC library (AID 1117341;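 active means compound raises GLP1 secretion from the human gut endocrine cells, with no numeric limit stated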); details: NCI-H716 cells, at 10 µM, stronger effect = higher value
[6] = HCT116 colon cancer cell growth inhibition, primary screen, CellTiter-Glo luminescence, NPC library (AID 1117342;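 active means compounds that lower survival of HCT116 colon cancer cells in the luminescence readout, no numeric limit stated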); details: at 20 µM (top of the series)
[7] = CellTiter-Glo luminescent readout of SW480 viability loss, NPC library primary (AID 1117343;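 active means compounds that lower viability of the colon cancer cells in the luminescence readout, with no numeric limit stated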); details: CellTiter-Glo luminescence; at 20 µM (top of the series) unless noted
[8] = decreased DLD-1 cellular survival, CellTiter-Glo luminescent readout, NPC compound collection, primary HTS (AID 1117346;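 active means compounds that lower survival of DLD-1 colon cancer cells in the luminescence readout, no cutoff given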); details: DLD-1 viability, CellTiter-Glo luminescence; at 20 µM (top of the series)
[9] = viability loss in pontine glioma line – cell-based, SU-DIPG-XXV, MIPE5.0, CellTiter-Glo, qHTS, dose response (AID 1347065; cut-off not given, nearly all actives have AC50 up to about 26 µM;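 further: cells exposed to compound for 48 hours before ATP readout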); details: CellTiter-Glo ATP luminescence
[10] = JHH-DIPG-1 glioma cell viability, MIPE5.0 library, CellTiter-Glo luminescence, qHTS (AID 1347067; cut-off not given, nearly all actives have AC50 up to about 26 µM;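 further: cells exposed to compound for 48 hours before readout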); details: JHH-DIPG-1 glioma viability, CellTiter-Glo ATP luminescence
[11] = SU-DIPG-XXV glioma cell viability, MIPE5.0 library, qHTS (AID 1347068; cut-off not given, nearly all actives have IC50 up to about 30 µM;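 on IC50: cells exposed to compound for 48 hours before viability readout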)
[12] = ovarian cancer cell viability with rucaparib, profiling panel, oncology-focused library, rucaparib conditional (AID 1508598); details: patient-derived ovarian cancer cells, CellTiter-Glo viability, 144 h, stronger effect = lower value
[13] = growth inhibition of DIPG glioma cells, dose response, cell-based, JHH-DIPG-1, MIPE4.0, CellTiter-Glo, qHTS (AID 1347062; cut-off not given, nearly all actives have AC50 up to about 27 µM;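 on AC50: cells exposed to compound for two days before readout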); details: JHH-DIPG-1 viability, CellTiter-Glo ATP luminescence
[14] = SU-DIPG-VI glioma cell viability, MIPE4.0 library, CellTiter-Glo luminescence, qHTS (AID 1347066; cut-off not given, nearly all actives have AC50 up to about 30 µM;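 further: cells exposed to compound for 48 hours before readout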); details: CellTiter-Glo ATP luminescence
[15] = sensitizers of A549 cells to miR-34 induction, primary screen, imaging, A549 dox-inducible miR-34, nuclei and caspase counts (AID 1347080;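 active means compounds whose cell count with miR-34 switched on is under 0.7 times the count with it off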); details: A549 miR-34 inducible, Hoechst nuclei count, 48 h
[16] = survival rescue of mitochondrial mutant cells in low glucose, primary screen, MELAS cybrids, Rieske KO mouse fibroblasts, CellTiter-Glo (AID 1508586;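 active means mean z-score across replicates of 1.96 or higher in either the MELAS or the Rieske mutant cell line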;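 further: z relative to plate mean and SD of compound and empty wells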)
[17] = growth inhibition of DIPG glioma cells, dose response, cell-based, SU-DIPG-IV, MIPE4.0, CellTiter-Glo, qHTS (AID 1347063; cut-off not given, nearly all actives have AC50 up to about 30 µM;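 further: compound exposure lasted 48 hours before the viability readout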); details: SU-DIPG-IV viability, CellTiter-Glo ATP luminescence

CNC(=O)c1ccccc1Sc1ccc2c(/C=C/c3ccccn3)n[nH]c2c1
active: tube area decrease [4] 106% | viability decrease (inhibition) [7] 59.2% | viability decrease (inhibition) [8] 56.9% | AC50 [9] 1.18 µM | AC50 [10] 5.25 µM | IC50 [11] 3.72 µM | viability ([12]; at 0.000305 µM, OCI-P5x cells, without rucaparib) 95.9% | viability ([12]; at 0.00122 µM, OCI-P5x cells, without rucaparib) 93.6% | viability ([12]; at 0.00488 µM, OCI-P5x cells, without rucaparib) 98% | viability ([12]; at 0.0195 µM, OCI-P5x cells, without rucaparib) 94.2% | viability ([12]; at 0.0781 µM, OCI-C5x cells, without rucaparib) 98.3% | viability ([12]; at 0.0781 µM, OCI-P5x cells, without rucaparib) 96.6% | viability ([12]; at 0.313 µM, OCI-C5x cells, without rucaparib) 97.7% | viability ([12]; at 0.313 µM, OCI-P5x cells, without rucaparib) 87.8% | viability ([12]; at 1.25 µM, OCI-P5x cells, with rucaparib 20 µM, 100% = cells with rucaparib alone) 95.4% | viability ([12]; at 1.25 µM, OCI-P5x cells, without rucaparib) 85.8% | viability ([12]; at 5 µM, OCI-C5x cells, without rucaparib) 93.2% | viability ([12]; at 5 µM, OCI-P5x cells, without rucaparib) 83%
7.2%: nuclear beta-catenin stimulation ([1]; stimulation, at 2 µM)
inactive: nuclear beta-catenin stimulation ([1]; at 10 µM) 4.6% | insulin secretion stimulation [2] 4.65% | viability decrease [3] 21% | GLP1 secretion stimulation [5] 1% | inhibition of viability [6] 45.5% | viability ([12]; at 0.000305 µM, OCI-C5x cells, with rucaparib 10 µM, 100% = cells with rucaparib alone) 107% | viability ([12]; at 0.000305 µM, OCI-C5x cells, without rucaparib) 114% | viability ([12]; at 0.000305 µM, OCI-P5x cells, with rucaparib 20 µM, 100% = cells with rucaparib alone) 106% | viability ([12]; at 0.00122 µM, OCI-C5x cells, with rucaparib 10 µM, 100% = cells with rucaparib alone) 116% | viability ([12]; at 0.00122 µM, OCI-C5x cells, without rucaparib) 110% | viability ([12]; at 0.00122 µM, OCI-P5x cells, with rucaparib 20 µM, 100% = cells with rucaparib alone) 112% | viability ([12]; at 0.00488 µM, OCI-C5x cells, with rucaparib 10 µM, 100% = cells with rucaparib alone) 109% | viability ([12]; at 0.00488 µM, OCI-C5x cells, without rucaparib) 110% | viability ([12]; at 0.00488 µM, OCI-P5x cells, with rucaparib 20 µM, 100% = cells with rucaparib alone) 106% | viability ([12]; at 0.0195 µM, OCI-C5x cells, with rucaparib 10 µM, 100% = cells with rucaparib alone) 114% | viability ([12]; at 0.0195 µM, OCI-C5x cells, without rucaparib) 103% | viability ([12]; at 0.0195 µM, OCI-P5x cells, with rucaparib 20 µM, 100% = cells with rucaparib alone) 108% | viability ([12]; at 0.0781 µM, OCI-C5x cells, with rucaparib 10 µM, 100% = cells with rucaparib alone) 118% | viability ([12]; at 0.0781 µM, OCI-P5x cells, with rucaparib 20 µM, 100% = cells with rucaparib alone) 126% | viability ([12]; at 0.313 µM, OCI-C5x cells, with rucaparib 10 µM, 100% = cells with rucaparib alone) 110% | viability ([12]; at 0.313 µM, OCI-P5x cells, with rucaparib 20 µM, 100% = cells with rucaparib alone) 101% | viability ([12]; at 1.25 µM, OCI-C5x cells, with rucaparib 10 µM, 100% = cells with rucaparib alone) 112% | viability ([12]; at 1.25 µM, OCI-C5x cells, without rucaparib) 105% | viability ([12]; at 5 µM, OCI-C5x cells, with rucaparib 10 µM, 100% = cells with rucaparib alone) 110% | viability ([12]; at 5 µM, OCI-P5x cells, with rucaparib 20 µM, 100% = cells with rucaparib alone) 107%

COCCCN1CCC(NC(=O)c2cc(Cl)c(N)c3c2OCC3)CC1
8300 and 5970: cell count ([15]; measured here: total cells without miR-34 induction)
active: AC50 [14] 23.5 µM
-2%: nuclear beta-catenin stimulation ([1]; stimulation, at 2 µM)
-0.104 and -0.205: z-score ([16]; Rieske KO mouse fibroblast survival, CellTiter-Glo 72 h)
8080 and 7810: cell count ([15]; measured here: total cells with miR-34 induction, stronger effect = lower value)
inactive: nuclear beta-catenin stimulation ([1]; at 10 µM) 0.7% | insulin secretion stimulation [2] 1% | viability decrease [3] -4.2% | tube area decrease [4] -8% | GLP1 secretion stimulation [5] 1.9% | inhibition of viability [6] 3.4% | viability decrease (inhibition) [7] -13.9% | viability decrease (inhibition) [8] -4.2% | outcome [13] | outcome [10] | outcome [11] | fold change ([15]; stronger effect = lower value, cell number ratio, induced over uninduced) 0.972 and 1.31 | z-score ([16]; MELAS cybrid survival, CellTiter-Glo 48 h, stronger effect = higher value) -0.321 and -0.32
0.687 and 0.593: fold change ([15]; measured here: relative caspase fold change +Dox/-Dox)

C=CC(=O)Nc1cc2c(Nc3ccc(F)c(Cl)c3)ncnc2cc1OCCCN1CCOCC1
9.2%: nuclear beta-catenin stimulation ([1]; stimulation, at 2 µM)
active: nuclear beta-catenin stimulation ([1]; at 10 µM) 45.9% | viability decrease [3] 108% | tube area decrease [4] 43.3% | inhibition of viability [6] 112% | viability decrease (inhibition) [7] 130% | viability decrease (inhibition) [8] 101% | AC50 [13] 18.7 µM | AC50 [17] 5.9 µM | AC50 [9] 6.61 µM | AC50 [14] 14.8 µM | AC50 [10] 9.34 µM | IC50 [11] 5.25 µM
inactive: insulin secretion stimulation [2] 1.6% | GLP1 secretion stimulation [5] 2.8%

CC(C)OC(=O)OCOP(=O)(CO[C@H](C)Cn1cnc2c(N)ncnc21)OCOC(=O)OC(C)C
active: tube area decrease [4] 65.2%
inactive: nuclear beta-catenin stimulation ([1]; at 10 µM) 6.3% | insulin secretion stimulation [2] 13.8% | viability decrease [3] 2.2% | GLP1 secretion stimulation [5] -1.8% | inhibition of viability [6] 32.1% | viability decrease (inhibition) [7] 22.7% | viability decrease (inhibition) [8] 47.8% | outcome [13] | outcome [17] | outcome [14]
3%: nuclear beta-catenin stimulation ([1]; stimulation, at 2 µM)
